In the supplement of paper PMC11150407:
Values joined by “and” are separate entries in the source; they are usually repeats but may differ in a detail not shown here. Identical values can stand only once. Counter-ions that a name gives are not always drawn. In all, about 2,100 compounds went through this assay and about 180 (8.6%) showed an effect of 50% or more. What follows is part of a selection rich in strong results, with near analogues and random picks from the rest.

test system: MOLM1 and UCSD/AML1 (averaged); assay: cell viability relative to DMSO control (POC); higher = less growth inhibition; details: 1 µM; 72 h
Description: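 Primary viability screen in the 3q26 EVI1-high AML cell lines MOLM1 and UCSD/AML1 (1.5e3 cells/well, 384-well), compounds at 1 uM for 72 h. ATP CellTiter-Glo read-out given as percent of viable cells over DMSO control (POC), averaged over duplicates. DMSO was the negative control and 5 uM etoposide the positive control. This mapping covers the MicroSource Spectrum and Selleck anticancer libraries (drug names).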

Compound | cell viability
OCC(O)C(O)C(O)C(O)C(O)CO (stereo not drawn) | 102%
COc1ccc2c(c1)OC/C(=C/c1ccc(OC)c(OC)c1)C2=O | 108%
COc1ccc2c(c1)OCC(Cc1ccc(OC)c(OC)c1)C2=O (stereo not drawn) | 112%
COc1ccc2c(c1)OC/C(=C\c1ccc(OC)c(O)c1)C2=O | 18.3%
COC(=O)[C@@H]1OC(=O)C2OC23[C@@]1(C)CCC1[C@]2(C)C(C[C@H](O)[C@]13C)C(C)(C)[C@H](OC(C)=O)C[C@@H]2OC(C)=O (stereo partly drawn) [7beta-HYDROXY-7-DESACETOXYKHIVORINIC ACID, METHYL ESTER] | 111%
COC(=O)C[C@H]1C(C)(C)C2(O)OC34CC2C(=O)[C@]1(C)C3CC[C@]1(C)C4=CC(=O)O[C@H]1c1ccoc1 (stereo partly drawn) [8beta-HYDROXYCARAPIN, 3,8-HEMIACETAL] | 89%
CC(C)CC(NC(=O)OCC1c2ccccc2-c2ccccc21)C(=O)O (stereo in doubt) | 105%
COc1cccc2c1C(=O)c1c(O)c3c(c(O)c1C2=O)C[C@@](O)(C(=O)CO)C[C@@H]3O[C@H]1C[C@H](N)[C@@H](O)[C@H](C)O1 | 5.86%
COc1cccc2c1C(=O)c1c(O)c3c(c(O)c1C2=O)C[C@@](O)(C(=O)CO)C[C@@H]3O[C@H]1C[C@H](N)[C@H](O)[C@H](C)O1 [Doxorubicin (Adriamycin)] | 1.61%
COc1cccc2c1C(=O)c1c(O)c3c(c(O)c1C2=O)C[C@@](O)(C(=O)CO)C[C@@H]3O[C@H]1C[C@H](N)[C@H](O)[C@H](C)O1 | 1.67%
COc1cccc2c1C(=O)c1c(O)c3c(c(O)c1C2=O)C[C@@](O)(C(=O)CO)C[C@@H]3O[C@H]1C[C@H](N)[C@@H](O)[C@H](C)O1 [Epirubicin Hydrochloride] | 1.66%
COc1cccc2c1C(=O)c1c(O)c3c(c(O)c1C2=O)C[C@@](O)(C(C)=O)C[C@@H]3O[C@H]1C[C@H](N)[C@H](O)[C@H](C)O1 [Daunorubicin HCl (Daunomycin HCl)] | 1.38%
CC(=O)[C@]1(O)Cc2c(O)c3c(c(O)c2[C@@H](O[C@H]2C[C@H](N)[C@H](O)[C@H](C)O2)C1)C(=O)c1ccccc1C3=O [Idarubicin HCl] | 1.49%
COc1cccc2c1C(=O)c1c(O)c3c(c(O)c1C2=O)C[C@@](O)(C(C)=O)C[C@@H]3O[C@H]1C[C@H](N)[C@H](O)[C@H](C)O1 | 1.85%
CCCCCCCCCCCC[C@@H](C(=O)O)[C@H](C)C(=O)O | 96%
Cc1cc(O)cc(=O)o1 | 112%
O=C1C=C(O)C(=O)c2ccccc21 | 92.9%
CC(=O)OCC(=O)[C@@]1(O)CC[C@H]2[C@@H]3C[C@H](C)C4=CC(=O)C=C[C@]4(C)[C@H]3[C@@H](O)C[C@@]21C [6alpha-METHYLPREDNISOLONE ACETATE] | 65%
CC(=O)O[C@]1(C)CC[C@@]23C[C@H]1C(C)(C)[C@@H]2CC[C@H]3C | 107%
C[C@H]1CC[C@@H](C(C)(C)O)CC2=C1CC[C@@H]2C | 94.4%
Oc1ccc2c(c1)OC[C@]1(O)Cc3cc(O)c(O)cc3[C@H]21 | 105%
COc1cc2ccc(=O)oc2cc1O | 94.7%
CC1/C(=N/O)C[C@@H]2C[C@H]1C2(C)C (stereo partly drawn) | 102%
C[n+]1ccccc1C=NO | 99.8%
COc1ccc(C2CC(=O)c3ccc(OC)cc3O2)cc1 (stereo not drawn) | 109%
N#Cc1c(O)c2c(-c3ccc(-c4ccccc4O)cc3)csc2[nH]c1=O | 97.3%

Compound | cell viability
COC(=O)[C@H]1[C@H]2C[C@H]3c4[nH]c5cc(OC)ccc5c4CCN3C[C@H]2C[C@@H](OC(=O)c2cc(OC)c(OC)c(OC)c2)[C@@H]1OC | 111%
COC1=C[C@@H](C)[C@@H]2C[C@H]3OC(=O)C[C@H]4C(C)=C(OC)C(=O)[C@H]([C@@]2(C)C1=O)[C@@]34C | 93.7%
CC(C)CC(=O)Nc1n[nH]c2c1CN(C(=O)C1CCN(C)CC1)C2(C)C | 49.4%
O=c1[nH]cnc2nc[nH]c12 | 102%
CC1(C)CC[C@]2(C)CC[C@]3(C)C(=CC[C@@H]4[C@@]5(C)CC[C@H](O)C(C)(C)[C@@H]5CC[C@]43C)[C@@H]2C1 [beta-AMYRIN] | 91.8%
CC1(C)CNc2cc(NC(=O)c3cccnc3NCc3ccncc3)ccc21 [Motesanib Diphosphate] | 86.1%
CCCCC(CC)CN=C(N)N=C(N)NCCCCCCNC(N)=NC(N)=NCC(CC)CCCC (stereo not drawn) | 7.07%
O=C(O)[C@]1(O)C[C@@H](O)[C@@H](O)[C@H](O)C1 | 97.5%
C[C@@H]1CN(CC(=O)Nc2ccc3c(c2)Cc2cccc(-c4cc(=O)cc(N5CCOCC5)o4)c2S3)C[C@H](C)O1 | 88.5%
CCCCCC(=O)Cc1cc(O)cc(O)c1C(=O)Oc1cc(CC(=O)CCCCC)c(C(=O)O)c(OC)c1 | 87.8%
COc1c(-c2coc3cc4c(cc3c2=O)CC(O)C(C)(C)O4)ccc2c1C=CC(C)(C)O2 (stereo not drawn) | 82.2%
COc1ccc(CC(=O)c2ccc(O)cc2O)cc1 | 107%
O.O.O.O.O.O.O.O.O.O.O.O.O.O.O.O.O=S(=O)([O][Al])OC[C@H]1O[C@@](COS(=O)(=O)[O][Al])(O[C@H]2O[C@H](COS(=O)(=O)[O][Al])[C@@H](OS(=O)(=O)[O][Al])[C@H](OS(=O)(=O)[O][Al])[C@H]2OS(=O)(=O)[O][Al])[C@@H](OS(=O)(=O)[O][Al])[C@@H]1OS(=O)(=O)[O][Al] | 101%
COC(=O)C[C@H]1C(C)(C)[C@@H](OC(C)=O)[C@@H]2CC3=C4CC(=O)O[C@@H](c5ccoc5)[C@]4(C)CC[C@@H]3[C@@]1(C)C2=O | 103%
COC(=O)c1c(C)cc(O)cc1O | 98.5%
CC(C)(C)CC(C)(C)c1ccc(OCCOCC[N+](C)(C)Cc2ccccc2)cc1 | 97.1%
Cc1cc(C(C)(C)CC(C)(C)C)ccc1OCCOCC[N+](C)(C)Cc1ccccc1 | 88.2%
CCCCCCCCCCCCC[N+](C)(C)Cc1ccccc1 | 25.7%
Cc1ccc(C(C)C)cc2c(C)ccc1-2 | 84.7%
COc1ccc(-c2cc(=O)c3c(O)c(OC)c(OC)c(OC)c3o2)cc1OC | 80.2%
O=C(CCCCCCC(=O)Nc1ccccc1)NO [Vorinostat (SAHA)] | 22%
O=C(Nc1ccccc1)c1ccccc1O | 97.1%
O=C(Nc1ccccc1)Nc1ccccc1 | 87.7%
O=c1c(O)c(-c2ccccc2)oc2cccc(O)c12 | 93.1%
CCC(CCC(C)C1CCC2C3CCC4CC(O)CCC4(C)C3CCC12C)C(C)C (stereo not drawn) | 89.6%
C=C1C(N)CC2CC1C2(C)C (stereo not drawn) [3-AMINO-beta-PINENE] | 96.3%

Compound | cell viability
CC(C)[C@@H]1CC[C@@H](C)CC1=O | 102%
CC(=O)O[C@@]12CO[C@@H]1C[C@H](O)[C@@]1(C)C(=O)[C@H](O)C3=C(C)[C@@H](OC(=O)[C@H](O)[C@@H](NC(=O)OC(C)(C)C)c4ccccc4)C[C@@](O)([C@@H](OC(=O)c4ccccc4)[C@H]21)C3(C)C [Docetaxel (Taxotere)] | 14.7%
CC(=O)O[C@H]1C(=O)[C@@]2(C)[C@H]([C@H](OC(=O)c3ccccc3)[C@]3(O)C[C@H](OC(=O)[C@H](O)[C@@H](NC(=O)c4ccccc4)c4ccccc4)C(C)=C1C3(C)C)[C@]1(OC(C)=O)CO[C@@H]1C[C@@H]2O | 11.7%
CC(=O)O[C@H]1C(=O)[C@@]2(C)[C@H]([C@H](OC(=O)c3ccccc3)[C@]3(O)C[C@H](OC(=O)[C@H](O)[C@@H](NC(=O)c4ccccc4)c4ccccc4)C(C)=C1C3(C)C)[C@]1(OC(C)=O)CO[C@@H]1C[C@@H]2O [Paclitaxel (Taxol)] | 12.3%
COc1nc(C)cnc1NS(=O)(=O)c1cccnc1-c1ccc(-c2nnco2)cc1 [Zibotentan (ZD4054)] | 71.2%
Nc1nccc(Oc2ccc(NC(=O)c3c[nH]cc(-c4ccc(F)cc4)c3=O)cc2F)c1Cl | 83.2%
O=C1c2ccccc2C(=O)c2c(O)c(O)cc(O)c21 | 83.8%
O=c1c(O)c(-c2ccccc2)oc2cc(O)ccc12 | 107%
CC1(C)CC[C@]2(C(=O)O)CC[C@]3(C)C(=CC[C@@H]4[C@@]5(C)CC[C@H](O)[C@@](C)(CO)[C@@H]5CC[C@]43C)[C@@H]2C1 | 89.4%
COc1ccc(C(C)=O)c(OC)c1 | 91.5%
COC(=O)c1c(C)cc(OC(=O)c2c(C)cc(O)c(C=O)c2O)c(C)c1O | 100%
O=C(NCCCNc1nc(Nc2cccc(NC(=O)N3CCCC3)c2)ncc1I)c1cccs1 | 47.6%
C#CC1(O)CC[C@H]2[C@@H]3CCC4=CC(=O)CC[C@@H]4[C@H]3CC[C@@]21CC (mixture of isomers) | 69.3%
C[C@@H]1CC[C@H]2C(C)(C)[C@H]3C[C@@]12CC[C@@]3(C)O | 105%
COc1cc2ccc(=O)oc2c(OC)c1OC | 110%
CCCCCCCCCCCCCCC(C(=O)O)C(O)(CC(=O)OC)C(=O)O (stereo not drawn) | 87.8%
CN1CCN(c2ccc3nc(-c4c(N)c5c(F)cccc5[nH]c4=O)[nH]c3c2)CC1 [Dovitinib (TKI-258)] | 26.7%
COc1cc2c(cc1OC)-c1cc3ccc(OC)c(OC)c3c[n+]1CC2 | 95.7% and 88.9%
CC(=O)O[C@@H]1CC2C(C)(C)[C@H](O)CC[C@]2(C)C2CC[C@@]3(C)[C@H](c4ccoc4)OC(=O)C4OC43[C@@]21C (stereo partly drawn) [alpha-DIHYDROGEDUNOL] | 123%
COc1ccc(-c2coc3c(O)c(OC)ccc3c2=O)cc1 | 94.6%
CNC(=O)c1ccc(C)c(-n2c(C)cc(OCc3ccc(F)cc3F)c(Br)c2=O)c1 | 87.5%
C=CC[C@@H]1/C=C(\C)C[C@H](C)C[C@H](OC)[C@H]2O[C@@](O)(C(=O)C(=O)N3CCCC[C@H]3C(=O)O[C@H](/C(C)=C/[C@@H]3CC[C@@H](O)[C@H](OC)C3)[C@H](C)[C@@H](O)CC1=O)[C@H](C)C[C@@H]2OC | 85.3%
CO[C@H]1C[C@@H]2CC[C@@H](C)[C@@](O)(O2)C(=O)C(=O)N2CCCC[C@H]2C(=O)O[C@H]([C@H](C)C[C@@H]2CC[C@@H](OCCO)[C@H](OC)C2)CC(=O)[C@H](C)/C=C(\C)[C@@H](O)[C@@H](OC)C(=O)[C@H](C)C[C@H](C)/C=C/C=C/C=C/1C [Everolimus (RAD001)] | 50.2%
CO[C@H]1C[C@@H]2CC[C@@H](C)[C@@](O)(O2)C(=O)C(=O)N2CCCC[C@H]2C(=O)O[C@H]([C@H](C)C[C@@H]2CC[C@@H](O)[C@H](OC)C2)CC(=O)[C@H](C)/C=C(\C)[C@@H](O)[C@@H](OC)C(=O)[C@H](C)C[C@H](C)/C=C/C=C/C=C/1C | 44%
CO[C@H]1C[C@@H]2CC[C@@H](C)[C@@](O)(O2)C(=O)C(=O)N2CCCC[C@H]2C(=O)O[C@H]([C@H](C)C[C@@H]2CC[C@@H](OC(=O)C(C)(CO)CO)[C@H](OC)C2)CC(=O)[C@H](C)/C=C(\C)[C@@H](O)[C@@H](OC)C(=O)[C@H](C)C[C@H](C)/C=C/C=C/C=C/1C | 11%
CO[C@H]1C[C@@H]2CC[C@@H](C)[C@@](O)(O2)C(=O)C(=O)N2CCCC[C@H]2C(=O)O[C@H]([C@H](C)C[C@@H]2CC[C@@H](O)[C@H](OC)C2)CC(=O)[C@H](C)/C=C(\C)[C@@H](O)[C@@H](OC)C(=O)[C@H](C)C[C@H](C)/C=C/C=C/C=C/1C [Rapamycin (Sirolimus)] | 41.5%
